An excerpt weighted towards active compounds, which were near 2.4% of everything screened.
FEN1 inhibitor – blocks human flap endonuclease 1; P39748; Recombinant FEN1 flap cleavage, fluorescence, 15 min; Potency, µM (doses to about 114 µM), for inactives: top-dose activity change, negative = inhibition, actives largely listed as inhibitors; 390,000 compounds, 0.35% hits; AID 588795; further: on the % scale 0 is the no-effect control and ±100 the full control effect; nearly all actives have a fitted effect of over 65% in size
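Nuclease activity of 10 nM FEN1 was measured after 15 min of room-temperature exposure to titrated compounds, by adding 50 nM flap substrate and reading plates at 0 and 15 min.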
POLI inh – inhibitors of human DNA polymerase iota; Q9UNA4; Pol iota fluorescent replication assay, 10 min; AID 588590; 390,000 compounds, 1% hits; Potency, µM (highest dose often 115 µM), inactives show at the highest dose activity, negative = inhibition, actives largely listed as inhibitors
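Fluorescent replication assay read twice, at 0 min and 10 min after adding 50 nM (final) substrate. Enzyme (10 nM) and compounds were first incubated 15 min at room temperature; enzyme-free buffer wells were negative controls.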
WRN helicase inh – blocks human WRN helicase | WRN helicase unwinding, fluorescent forked duplex, kinetic | Potency, µM (top dose mostly 114 µM), for the others: at the top dose activity change, negative = inhibition, actives largely listed as inhibitors | 360,000 compounds, 0.46% hits; further: on the % scale 0 is the no-effect control and ±100 the full control effect; nearly all actives have a fitted effect of over 55% in size
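Enzyme (20 nM final) and test compound sit together 15 min at room temperature before substrate addition. Substrate is a single-forked duplex oligonucleotide (100 nM) labelled with fluorophore and quencher, with 2 mM ATP; helicase unwinding raises red fluorescence, read kinetically.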
Pol beta inh – blocks human DNA polymerase beta activity; 340,000 compounds, 1.3% hits; Pol beta primer extension/strand displacement, fluorescence kinetic; Potency, µM (top dose mostly 114 µM), for inactives: at the highest dose activity change, negative = inhibition, actives largely listed as inhibitors; further: on the % scale 0 is the no-effect control and ±100 the full control effect
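Enzyme-only controls used 10 nM Pol beta; buffer lacking enzyme served as negative control. Compound preincubated 15 min, then 50 nM substrate added; 0 and 10 min reads at room temperature.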
Pol kappa inh – inhibitors of human DNA polymerase kappa; purified Pol kappa, fluorescent DNA synthesis assay, 10 min; Potency, µM (highest dose often 107 µM), for the others: top-dose activity, negative = inhibition, usual class: inhibitors; 400,000 compounds, 0.53% hits; AID 588579; further: on the % scale 0 is the no-effect control and ±100 the full control effect
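Enzyme at 10 nM met test compounds for 15 min at room temperature. Substrate addition (50 nM final) began the reaction, which was monitored by fluorescence at 0 and 10 min.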
Pol eta inh – DNA polymerase eta (human) inhibition. recombinant Pol eta, fluorescent DNA replication assay. Q9Y253. Potency, µM (series often up to 114 µM), without a hit: at the top dose activity change, negative = inhibition, usual class: inhibitors. 390,000 compounds, 1.2% hits; further: on the % scale 0 is the no-effect control and ±100 the full control effect
Target sequence (Q9Y253 whole entry, looked up): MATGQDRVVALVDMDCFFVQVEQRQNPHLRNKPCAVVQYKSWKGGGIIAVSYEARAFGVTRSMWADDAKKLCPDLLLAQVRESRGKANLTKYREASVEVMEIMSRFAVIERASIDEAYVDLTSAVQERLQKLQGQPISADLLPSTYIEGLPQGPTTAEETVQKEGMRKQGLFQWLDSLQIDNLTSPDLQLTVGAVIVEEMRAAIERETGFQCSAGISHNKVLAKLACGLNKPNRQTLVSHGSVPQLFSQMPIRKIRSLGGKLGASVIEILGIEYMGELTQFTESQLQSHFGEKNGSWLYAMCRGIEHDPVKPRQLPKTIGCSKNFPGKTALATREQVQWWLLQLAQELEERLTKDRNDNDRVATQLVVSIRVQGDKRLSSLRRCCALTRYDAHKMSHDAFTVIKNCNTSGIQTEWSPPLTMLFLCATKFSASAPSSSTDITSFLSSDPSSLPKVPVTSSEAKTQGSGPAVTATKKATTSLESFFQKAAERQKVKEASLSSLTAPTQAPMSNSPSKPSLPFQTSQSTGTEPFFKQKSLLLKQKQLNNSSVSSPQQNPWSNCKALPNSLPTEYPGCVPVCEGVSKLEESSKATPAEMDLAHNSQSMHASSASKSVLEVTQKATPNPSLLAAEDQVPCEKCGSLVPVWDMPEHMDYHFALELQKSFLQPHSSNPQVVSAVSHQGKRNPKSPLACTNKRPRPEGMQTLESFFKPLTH
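Pol eta at 10 nM preincubated with compounds 15 min at room temperature; reaction started with fluorescent substrate (50 nM final) and read kinetically at 0 and 10 min.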
An asterisk follows results filed as active; ? = inconclusive; nt = no result given; ! = not confirmed by another sample; [ ] = another dose, or the depositor's remark. The call rests on the fitted dose curve; in most records, active means well fitted curve in the direction sought with a large enough effect; inconclusive means small, poorly fitted or top-dose-only effect, or another doubt; inactive means no such curve, though single readings can be large; an effect the other way counts as inactive or inconclusive. Potency means the concentration at half of the fitted maximal effect.

SMILES	FEN1 inhibitor	POLI inh	WRN helicase inh	Pol beta inh	Pol kappa inh	Pol eta inh
O=C(Nc1cc(Cl)ccc1Cl)c1cc([N+](=O)[O-])cc(Br)c1O	50.1µM*	?	nt	nt	-43.6%	nt
Cn1cccc1Cc1nnc(SCC(=O)NCc2ccco2)n1CCc1ccccc1	0.3%	22.4µM*	?	?	?	-29.4%
CN(Cc1ccccc1C#N)S(=O)(=O)c1cccs1	-2.8%	29.7%	-0.4%	1.9%	5.9%	-10.4%
O=C(CCN1C(=O)c2ccccc2C1=O)c1cnc[nH]1	nt	nt	-1.7%[57.1 µM]	nt	nt	nt
COc1cc(/C=C2/C(=N)N3OC(C)=CC3=NC2=O)ccc1OC(=O)c1ccco1	-5.2%	25.3%	-8.4%[57.1 µM]	-12.3%	-18.7%	2.7%
O=C(CN1C(=O)COc2ccc(S(=O)(=O)N3CCCCCC3)cc21)N1CCN(c2cccc(Cl)c2)CC1	0.6%	?	nt	28.2%	-2.3%	-11.6%
CCNc1ncc2nc(-c3cc(F)cc(F)c3)c(=O)n(Cc3cccs3)c2n1	nt	nt	nt	nt	3.4%[60.1 µM]	nt
O=C(Cn1nc(Cc2cccnc2)c2ccccc2c1=O)Nc1cccc(C(F)(F)F)c1	89.1µM*	?	nt	11.6%	?	-4.7%
CC1CCN(c2cc3c(cc2F)c(=O)c(S(=O)(=O)c2ccc(Cl)cc2)cn3C)CC1	-10.9%	-3.5%	nt	?	-11.8%	0.8%
COC(=O)c1ccc2c(c1)C(C)(C)C(/C=C/c1ccccc1O)=[N+]2C	50.1µM*	28.2µM*	56.2µM*	?	35.5µM*	18.5%
Cc1ccc(-c2nc3s/c(=C\c4ccco4)c(=O)n3n2)cc1	-5.2%	25.1µM*	-14.7%[57.1 µM]	28.2µM*	-42.2%	89.1µM*
O=C(O)CP(=O)(O)O	-11.5%	12.6µM*!	0.0%	1.1%	7.9%[60.1 µM]	-3.6%
COc1ccc(C(C[N+](=O)[O-])c2c(C)cc3ccccn23)cc1 (configuration not stated)	-13.7%	51.3%	-32.5%	18.6%	-2.3%	7.0%
Cc1cccc(/C=C/C(=O)c2ccc([N+](=O)[O-])o2)c1	1.7%	11.2µM*	-5.2%	nt	13.1%	?
Cc1ccc(/C=N/n2c(-c3ccccn3)n[nH]c2=S)o1	-20.4%	50.1µM*	-7.3%	-25.6%	-25.3%	-10.8%
C#CCOCCOCCOCCNc1nc(N2CCN(C(=O)[C@H](CCCCN)n3cc(CN)nn3)CC2)nc(N2CCN(C(=O)[C@H](CCCCN)n3cc([C@@H](N)CC(N)=O)nn3)CC2)n1	-15.9%	8.91µM*	-13.6%	nt	8.7%	-8.4%
COc1cc2cc(CN(Cc3nnnn3Cc3ccco3)C3CCCCC3)c(=O)[nH]c2cc1OC	-1.3%	?	?	44.7µM*	?	?
Nc1c(N=Nc2ccc([N+](=O)[O-])cc2)c(S(=O)(=O)O)cc2cc(S(=O)(=O)O)c(/C=C/c3ccccc3)c(O)c12	11.2µM*	25.1µM*	nt	nt	31.6µM*	nt
CC(C)c1ccc(NC(=O)c2cc3c([nH]c2=O)CC(C)(C)CC3=O)cc1	-9.7%	-7.9%	nt	nt	-2.3%	nt
Oc1c(/C=C/C=C/C=Nc2ccccc2)sc(=S)n1Cc1ccccc1	-16.2%	25.1µM*	-29.6%	-57.9%	79.4µM*	?
CCn1c(SCC(=O)c2ccc(CNC(C)=O)o2)nnc1-c1cccs1	5.4%	?	-14.7%[57.1 µM]	44.7µM*	-27.6%	?
O=C(O)c1cc(-c2ccc(/C=c3\sc4nc5ccc(Br)cc5n4c3=O)o2)ccc1Cl	nt	nt	nt	1.58µM*	nt	nt
O=C(N/C(=C/c1cccc(Br)c1)C(=O)N1CCOCC1)c1ccco1	nt	nt	-2.6%	nt	nt	-1.4%
C/C=C/c1cccc(-c2nc(C(=O)N3CCOCC3)cc3c2[C@@H](CCO)N(C(=O)NC(C)C)C3)c1	nt	nt	0.9%	nt	nt	nt
COc1ccc(-c2cc3nc(C)c(CCC(=O)Nc4ccccc4C(C)=O)c(C)n3n2)c(OC)c1	-4.5%	27.3%	nt	12.9%	0.6%	-21.2%
SMILES	FEN1 inhibitor	POLI inh	WRN helicase inh	Pol beta inh	Pol kappa inh	Pol eta inh
CCOc1ccc(NC(=O)Cn2sc3nc(C)cc(C)c3c2=O)cc1	89.1µM*	?	20µM*	1.4%	-12.5%	-13.4%
CC(C)C[C@@H](CNCC(=O)[C@H](Cc1ccccc1)NC(=O)c1[nH]cnc1C(=O)N[C@@H](C)CN)NC(=O)c1nc[nH]c1C(=O)N[C@@H](C)C(=O)O	16.0%	?	-0.8%	nt	2.0%	-2.6%
CCN(CC)CCNc1ccc(CO)c2oc3cc(Cl)ccc3c(=O)c12	nt	nt	7.0%	nt	nt	-13.1%
Oc1cc2cc(CCN3CCN(c4nsc5ccccc45)CC3)c(Cl)cc2[nH]1	nt	nt	nt	nt	-17.8%[19.4 µM]	nt
CCn1c(SCC(=O)Nc2ccc3c(c2)c2ccccc2n3CC)nnc1-c1ccco1	50.1µM*	?	185.4%	1.7%	35.5µM*	25.1µM*
Cc1ccc(-c2ccc(=O)n(CC(=O)N3CCN(c4cccc(C)c4)C(C)C3)n2)cc1 (configuration not stated)	-2.7%	79.4µM*	-7.3%	4.4%	-11.7%	-18.0%
O=C(NCCNCCO)C1(C(F)(F)F)CC(CCc2ccccc2)CCCO1 (configuration not stated)	-17.3%	20.0%	nt	nt	-5.2%	nt
O=C(O)c1[nH]c2ccccc2c1C(c1ccccc1)c1c(C(=O)O)[nH]c2ccccc12	-3.9%	-24.3%	-15.8%	?	-36.3%	-16.4%
CCn1c(O)c(/C=C/C=C/C=Nc2ccccc2)sc1=S	11.7%	?	-27.5%	1.4%	-25.9%	-12.4%
O=C(CCCN1C(=O)/C(=C/c2cccs2)SC1=S)Nc1cccnc1	1.3%	29.0%	-18.0%	-24.2%	-11.1%	3.5%
O=C(N/N=C/c1ccccn1)c1sc2ccccc2c1Cl	?	-7.3%	?	44.7µM*	-33.0%	?
O=C(O)c1ccc(N/N=C/c2ccc(-c3cccc(Cl)c3)o2)cc1	?	?	-17.9%	?	-22.7%	79.4µM*
C=CC#CC[N+]1(CC#Cc2ccccc2)CCOCC1	17.8µM*	?	22.4µM*	3.7%	?	35.5µM*
Cc1ccccc1Nc1c(-c2ccsc2)nc2c(C)cccn12	-3.1%	-0.4%	nt	3.3%	15.0%	-13.4%
O=[N+]([O-])c1ccc2c(c1)C=C/C2=C/c1ccccc1	-21.5%	?	nt	nt	-8.2%	nt
O=C(Nc1ncnc2nc[nH]c12)c1ccccc1	-7.4%	55.0%	nt	nt	10.9%	nt
O=C(N/N=C/c1ccccc1Cl)c1nc2ccc([N+](=O)[O-])cc2c(=O)[nH]1	2.8%	10µM*	-2.9%	9.7%	-0.1%	-8.7%
